Six1-Eya2 blk – qHTS Assay for Inhibitors of the Six1/Eya2 Interaction | AlphaScreen GST-Six1/His-Eya2 binding, biochemical; stronger effect = lower value | activity change, % (no concentration beside the values) | 0.56% of 360,000 active; in the data active = activity change below about -65%; inconclusive = mostly about -30% to -63%
Target sequence (O00167 whole entry, looked up): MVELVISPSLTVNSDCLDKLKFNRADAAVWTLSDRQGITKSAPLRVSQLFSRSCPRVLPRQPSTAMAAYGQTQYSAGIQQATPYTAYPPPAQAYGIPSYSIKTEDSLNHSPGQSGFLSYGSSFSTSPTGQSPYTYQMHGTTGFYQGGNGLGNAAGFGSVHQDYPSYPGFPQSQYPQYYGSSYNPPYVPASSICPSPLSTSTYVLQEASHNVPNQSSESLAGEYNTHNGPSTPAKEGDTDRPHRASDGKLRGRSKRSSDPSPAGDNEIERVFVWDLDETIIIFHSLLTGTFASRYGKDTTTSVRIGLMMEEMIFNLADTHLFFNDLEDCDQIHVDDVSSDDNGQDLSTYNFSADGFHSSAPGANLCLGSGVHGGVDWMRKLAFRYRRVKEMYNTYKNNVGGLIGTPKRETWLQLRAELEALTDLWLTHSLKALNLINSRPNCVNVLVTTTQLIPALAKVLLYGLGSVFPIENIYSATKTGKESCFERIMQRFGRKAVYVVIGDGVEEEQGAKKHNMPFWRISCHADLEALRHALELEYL
Target sequence (Q15475 whole entry, looked up): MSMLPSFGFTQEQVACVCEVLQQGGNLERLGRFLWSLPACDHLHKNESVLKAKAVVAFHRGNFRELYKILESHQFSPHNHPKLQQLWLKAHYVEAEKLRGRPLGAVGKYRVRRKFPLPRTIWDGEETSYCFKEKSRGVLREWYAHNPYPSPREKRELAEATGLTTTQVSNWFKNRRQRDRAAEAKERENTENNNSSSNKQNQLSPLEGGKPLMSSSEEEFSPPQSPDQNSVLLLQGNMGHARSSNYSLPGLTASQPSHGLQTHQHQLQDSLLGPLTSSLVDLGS
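Six1/Eya2 binding was read as AlphaScreen signal after compounds were pinned into GST-Six1 plus His-tagged Eya2 (5X stock 250/500 nM) in pH 8.0 Tris/NaCl/TCEP buffer, beads added, then incubated 1 h, 37 C, dark.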
CtBP-E1A blk – qHTS Assay for Inhibitors of the CtBP/E1A Interaction. AlphaScreen GST-E1A/His-CtBP binding, 1536-well; stronger effect = lower value. 0.49% of 340,000 active. CtBP / adenovirus E1A interaction (AlphaScreen). activity change, % (test concentration not listed); in the data active = activity change below about -65%; inconclusive = mostly about -30% to -63%
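GST-E1A and His-tagged CtBP (125 nM each as 5X stock) were preincubated with pin-transferred compound for 2 h at 37 °C in the dark, then glutathione donor and nickel acceptor beads were added for 1 h before AlphaScreen reading.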
DT40 TDP1 CPT – qHTS for Inhibitors of human tyrosyl-DNA phosphodiesterase 1 (TDP1): qHTS in cells in presence of CPT; 12% of 420,000 active; chicken DT40 Tdp1-/-;hTDP1 cells + 20 nM CPT, ATP luminescence, 48 h; Potency, µM (series often up to 46.2 µM), inactives show at the highest dose activity change, negative = growth inhibition, most hits filed as inhibitors; also: potency is read from the fitted curve at half-maximal effect; nearly all actives have a fitted effect of over 55% in size
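Cell growth measured by CellTiter-Glo luminescence after a minimum 48 h, 37 C compound exposure with 20 nM CPT in Tdp1-knockout DT40 cells stably expressing hTDP1, seeded 400/well; qHTS titration format.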
TDP1 block – qHTS Assay for Inhibitors of Tyrosyl-DNA Phosphodiesterase (TDP1) | recombinant TDP1, AlphaScreen DNA substrate cleavage | Potency, µM (titrated, usually from 130 µM), for inactives: at the top dose activity change, negative = inhibition, most hits filed as inhibitors | 0.28% of 350,000 active | AID 485290, 2010; also: potency is read from the fitted curve at half-maximal effect; nearly all actives have a fitted effect of over 40% in size
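Here, a 5' biotin and 3' phosphotyrosine-FITC DNA oligonucleotide reports Tdp1 activity: intact substrate bridges AlphaScreen beads, while cleavage leaves a 3' phosphate and drops signal. All incubations at room temperature.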
IL1B secr inh – qHTS for Inhibitors of Inflammasome Signaling: IL-1-beta AlphaLISA Primary Screen. THP-1 LPS/ATP IL-1B secretion, AlphaLISA, 16 h; stronger effect = lower value. activity change, % at 57.5 µM. 4.7% of 360,000 active. AID 743279, 2014; in the data active = activity change below about -50%; inconclusive = mostly about -30% to -49%
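Secreted IL-1B measured by AlphaLISA bead assay after 16 h compound exposure of THP-1 cells; compounds (final up to 57.5 uM) added 1 h before LPS (250 ng/mL) and ATP (1.25 mM) stimulation; lower signal means less secretion.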
DT40 TDP1 no CPT – qHTS for Inhibitors of human tyrosyl-DNA phosphodiesterase 1 (TDP1): qHTS in cells in absence of CPT. DT40 Tdp1-/- hTDP1 cells, no CPT, ATP luminescence, 48 h. Potency, µM (series often up to 46.2 µM), for inactives: at the top dose activity change, negative = growth inhibition, actives largely listed as inhibitors. 15% of 420,000 active; also: potency is read from the fitted curve at half-maximal effect; nearly all actives have a fitted effect of over 55% in size
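Growth kinetics read by CellTiter-Glo luminescence after ≥48 hr at 37 °C. Cells: DT40 Tdp1-/- stably carrying human TDP1, 400 per well, compound exposure in the absence of CPT (DMSO vehicle).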
* hit, by the source's call; ? = inconclusive; · = no result given; [ ] = remark or other dose. Shown are actives, neighbours in structure and some others; about 18% of the full set was active somewhere. Unless noted, calls follow the shape of the dose curve; as a rule, active = well fitted curve in the direction sought with a large enough effect; inconclusive = small, poorly fitted or top-dose-only effect, or another doubt; inactive = no such curve, though single readings can be large; an effect the other way counts as inactive or inconclusive. % is scaled to controls: 0 for no effect and ±100 for the full control effect.

SMILES	Six1-Eya2 blk	CtBP-E1A blk	DT40 TDP1 CPT	TDP1 block	IL1B secr inh	DT40 TDP1 no CPT
Cc1cc(-c2ccnc(-n3ncc(C(=O)NCC4COCCO4)c3C3CC3)n2)c(C)s1 (stereo not drawn)	·	·	9.2µM*	·	·	6.5µM*
O=c1c2cc(F)ccc2sn1-c1ccc(F)cc1	-1	0	2.6µM*	0%	-114*	3.3µM*
COc1cccc(CN2CCNC(=O)C2CC(=O)NCCN2CCCCC2=O)c1 (stereo not drawn)	-8	-23	-2%	3%	5	24%
O=C(NCc1ccc(Cl)c(Cl)c1)c1cc(C2CCCCN2C(=O)OCCF)on1 (stereo not drawn)	-7	3	23µM*	·	-23	23µM*
C#CCNC(=O)C[C@@H]1C[C@@]2(C(=O)OCC)CCC=C2N(Cc2ccc3c(c2)OCO3)C1=O	0	1	-18%	·	0	?
CC1(OC(=O)CCc2ccccc2)C(=O)C=C2C=C(c3ccc(C#N)cc3)N(CC3CC3)C=C2C1=O (stereo not drawn)	-30	-22	15µM*	7%[12.3 µM]	-16	?
CC1=C(C(=O)OC(C)C)C(c2cn(-c3ccccc3)nc2-c2cccs2)NC(=O)N1 (stereo not drawn)	1	·	?	8%	14	23µM*
COC(=O)c1ccc2nc(-c3ccc(OC)c(OC)c3)c(Cc3cccc(F)c3)n2c1	9	2	12µM*	·	18	13µM*
O=C(NC(=S)NC1CCCc2ccccc21)c1ccc(F)cc1 (stereo not drawn)	-18	3	?	8%	-5	?
O=C(N/N=C/c1ccc([N+](=O)[O-])o1)c1ccncc1	-21	-27	9.2µM*	0%	7	9.2µM*
CC(C)=CCC/C(C)=C/CNC(=O)C[C@H]1C[C@H](C(=O)N2CCOCC2)[C@@]2(CCC3CCCC3)c3[nH]c4cc(-c5ccco5)ccc4c3CCN2C1=O	-13	-2	18µM*	1%[56.1 µM]	-22	?
CC(C)(C)NC(=S)NNC(=O)[C@H]1C[C@@H]1c1ccccc1	-10	4	?	4%	1	?
COc1cc(F)ccc1-c1csc(C(C)(O)c2ccc(F)c(F)c2)n1 (stereo not drawn)	1	5	?	·	17	18µM*
NCCSc1c(-c2ccccc2)[nH]c2ccccc12	2	-25	?	·	-21	21µM*
CCCCN(CC)C(=O)CSc1nc2n[nH]c(C)c2c(=N)n1-c1cccc(Cl)c1	·	·	12µM*	-1%	·	10µM*
COC(=O)C1CCN(C2=C(NS(=O)(=O)c3ccc(Cl)cc3)C(=O)c3ccccc3C2=O)CC1	-67*	-79*	?	·	0	-17%
COCCCNC(=O)CC1C[C@H](C(=O)N2CCCCC2)[C@@]2(C)c3[nH]c4ccccc4c3CCN2C1=O (stereo partly drawn)	0	4	-6%	0%	14	-27%
Cn1c(SCC(=O)O)nc2ccccc2c1=O	5	-6	8%	3%	-2	10%
COc1cc(C2CC(=O)N3CN(c4ccccc4C)CSC3=C2C#N)cc(OC)c1OC (stereo not drawn)	·	·	·	0%	·	·
CC(=O)Nc1ccc(Nc2nc(-c3sc(C)nc3C)cs2)cc1	-12	-9	16µM*	8%	-50*	?
CCOC(=O)C1CCCN(C(=O)c2[nH]c3ccccc3c2Sc2ccc(Cl)cc2)C1 (stereo not drawn)	·	·	?	9%	·	?
O=C(NCc1ccccc1Cl)c1ccc(CSCc2ccccc2Cl)o1	·	·	16µM*	5%	·	21µM*
CC1CCN(S(=O)(=O)c2ccc3[nH]c(=O)cc(C(=O)O)c3c2)CC1	0	2	-6%	4%	5	-2%
Cc1ccc(S(=O)(=O)c2c(N)n(CCC(C)C)c3nc4ccccc4nc23)cc1	9	-7	?	-4%	-63*	?
Cc1ccc(C)c(NC(=O)CCCN2C(=O)COc3ccc(C)cc32)c1	·	·	?	0%	·	?
SMILES	Six1-Eya2 blk	CtBP-E1A blk	DT40 TDP1 CPT	TDP1 block	IL1B secr inh	DT40 TDP1 no CPT
COc1ccc(-c2cc(C(F)(F)F)nc(-n3cc(Cl)cn3)n2)cc1	13	0	15µM*	-2%	·	?
CCC(C)N1CCN(C(=O)c2cc(OC)cc(OC)c2)CC1 (stereo not drawn)	3	9	-2%	·	-1	15%
C1CCC(C(CC2CCCCN2)C2CCCCC2)CC1 (stereo not drawn)	3	-14	10µM*	-5%	-86*	12µM*
COc1ccc(C(=O)N/C(=C\c2cccc3ccccc23)C(=O)N2CCN(C)CC2)cc1	-2	-1	?	2%	?	18µM*
CCCn1c(NC(=O)C2CCN(S(=O)(=O)c3cccs3)CC2)nc2ccccc21	-4	-5	15µM*	12%	?	16µM*
CCC(=O)NC(=S)NNC(=O)c1ccccc1[N+](=O)[O-]	9	10	1%	6%	-5	1%
COCCNC(=O)C(c1ccc(C)o1)N(Cc1ccco1)C(=O)c1snc(C(N)=O)c1N (stereo not drawn)	-1	-3	-9%	2%	15	-12%
CC(C)NC(=O)c1ccc(COCC(F)(F)F)cc1	23	35	-9%	6%	0	-12%
O=C(O)c1cccc2c1Oc1ccccc1S2(=O)=O	1	6	-2%	·	2	0%
Cc1ccc(CNC(=O)c2nc(SCc3ccccc3F)ncc2Cl)cc1	·	·	?	2%	·	?
Cc1ccccc1OCC(=O)N/N=C/c1cn(C)c2ccccc12	-13	0	12%	·	13	-23%
Cc1cccc(CCNC(=O)c2cc(S(=O)(=O)N3CCCCC3)c[nH]2)c1	5	2	18µM*	3%	5	?
CN1C(=O)/C(=C2\SC(=S)N(CCCCCC(=O)O)C2=O)c2ccccc21	-1	8	?	·	0	-26%
